AMA1-RON2 inh: AMA1-RON2 (P. falciparum) interaction inhibition. Potency, µM (doses to about 58.2 µM), without a hit: at the top dose activity change, negative = inhibition, actives largely listed as inhibitors. AlphaScreen AMA1-biotinylated RON2 peptide binding. 360,000 tested, 0.2% active;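 also: 0% = vehicle wells and -100% = peptide control; nearly all actives have a fitted effect of over 45% in size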
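AMA1 (3D7) with his tag at 25 nM final met compounds first, then biotinylated RON2 peptide at 25 nM; detection used donor plus acceptor beads, 10 µg/mL apiece, read by AlphaScreen after 30 min at room temperature.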
HCV inh: HCV inhibition | Huh7.5.1 HCVcc-Cre infection, luciferase reporter, 44 h | Potency, µM (highest dose often 41.8 µM), inactives show at the top dose activity change, negative = inhibition, hits mostly inhibitors | 340,000 tested, 3.4% active | AID 651820
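After 44 h co-culture of compound, cells and HCVcc-Cre (~0.5 moi), substrate is added for 15 min at room temperature and luciferase measured over 15 sec. Cells were seeded at 1,000/well and pre-cultured 4 h.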
Pf growth 96h: P. falciparum growth inhibition at 96 hour, primary screen for plastid delayed-death inhibitors | P. falciparum luciferase reporter growth, 96 h | Potency, µM (highest dose often 28.7 µM), without a hit: top-dose activity change, negative = inhibition, most hits filed as inhibitors | 320,000 tested, 6.9% active | AID 504834
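Delayed-death screen, second-generation endpoint: infected erythrocytes, 2% hematocrit, 0.05% parasitemia final; 96 hours at 37 C, 5% CO2; luciferase detection reagent; luminescence decrease equals reduced growth.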
Pf growth 48h: inhibits P. falciparum growth in the first generation, 48 h; P. falciparum luciferase growth in erythrocytes, 48 h; 310,000 tested, 5.9% active; Potency, µM (titrated, usually from 28.7 µM), without a hit: at the top dose activity change, negative = inhibition, hits mostly inhibitors
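Parasite viability was followed by luminescence of a genomically integrated firefly luciferase. Cultures held 0.1% parasitemia at 2% hematocrit (final), incubated under 5% CO2 at 37 C.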
Starred values were filed as active, the others as inactive; ? = inconclusive; . = no result given; [ ] = dose if it differs, or a comment. This is a sample that favours compounds with a hit; in the whole collection about 11% have one here. Calls follow the shape of the dose curve; as a rule, active = well fitted curve in the direction sought with a large enough effect; inconclusive = small, poorly fitted or top-dose-only effect, or another doubt; inactive = no such curve, though single readings can be large; an effect the other way counts as inactive or inconclusive. Unless noted, % is scaled to controls: 0 for no effect and ±100 for the full control effect; potency is read from the fitted curve at half-maximal effect.

SMILES	AMA1-RON2 inh	HCV inh	Pf growth 96h	Pf growth 48h
CS(=O)(=O)N(CC(O)Cn1c2ccccc2c2ccccc21)c1ccccc1 (stereo not given)	-4.5%	1.5%	?	?
CCOC(=O)CSc1nc2sc3c(c2c(=O)n1-c1ccc(OCC)cc1)CCN(C)C3	10.3%	?	0.738µM*	13.1µM*
COc1ccc([N+](=O)[O-])cc1NCc1ccccc1C	22.4%	-68.3%	-3.3%	?
Cc1ccc(C)c(S(=O)(=O)N=Nc2c(O)[nH]c3ccccc23)c1	14.2%	-0.6%	48.6%[5.75 µM]	4.3%
CC1(C(O)(C#CC[N+]2(C)CCCCC2)c2ccccc2)CCCC1 (stereo not given)	-17.9%	6.4%	71.2%	?
C[C@H](NC(=O)c1[nH]cnc1C(=O)Nc1ccc(CNC(=O)OC(C)(C)C)cc1)C(=O)OC(C)(C)C	175.4%	?	9.28µM*	13.1µM*
C=CCCN(C(C(=O)OC)C(C)C)S(=O)(=O)c1ccccc1Br (stereo not given)	15.2%	4.8%	?	-27.9%
CC1CCN(CC(=O)N2CCN(c3ccccc3)CC2)CC1	-2.2%	-2.8%	-8.1%	-2.5%
CCc1cc(C(=O)NCC(c2ccco2)N2CCCCC2)sc1C (stereo not given)	17.9%	-21.8%	5.86µM*	9.28µM*
O=C(NCC(c1ccco1)N1CCCC1)c1ccc(Cl)c(S(=O)(=O)N2CCc3ccccc32)c1 (stereo not given)	19.8%[11.6 µM]	4.47µM*	?	5.86µM*
Cc1cc(C)c2c(=O)[nH]c(SCC(=O)c3ccc(F)c(C)c3)nc2n1	6.1%	20.4%	21.6%	29.4%
COc1ccc(C(=O)OCC(=O)NCC2CCCO2)cc1S(=O)(=O)N1CCCc2ccccc21 (stereo not given)	14.2%	12.9%	-26.0%	0.0%
CCCCN(Cc1ccco1)S(=O)(=O)c1ccc(-c2ccc(=O)[nH]n2)s1	0.0%	-2.0%	14.7µM*	-3.7%
CCOc1ccc(C(=O)Nc2ccc(S(=O)(=O)Nc3nccc(C)n3)cc2)cc1OCC	3.4%	9.6%	8.28µM*	-27.4%
CC(=O)Nc1ccc(S(=O)(=O)NC2=C(N3CCN(C)CC3)C(=O)c3ccccc3C2=O)cc1	8.7%	-26.2%	?	?
Cc1ccc(NCc2nc3ccccc3n2C)cc1C	0.0%	6.4%	-21.1%	176.0%
CN(c1ccccc1)S(=O)(=O)c1ccc(C(=O)Nc2ncccc2O)cc1	74.5%	16.1%	9.28µM*	6.57µM*
Cc1ccc(CNC(=O)c2ccc3c(c2)S(=O)(=O)c2ccccc2C3=O)o1	-29.1%	-6.7%	.	.
COc1ccc(CCN(C)C(=O)CCc2nnc(-c3ccccc3)o2)cc1OC	0.0%	2.7%	-26.4%	0.0%
CC(C)(C)OC(=O)[C@H](Cc1ccccc1)NC(=O)c1nc[nH]c1C(=O)N[C@@H](Cc1ccccc1)C(=O)OC(C)(C)C	123.0%	?	?	11.7µM*
C[C@H](NC(=O)c1nc[nH]c1C(=O)N[C@@H](Cc1ccccc1)C(=O)OC(C)(C)C)C(=O)OC(C)(C)C	116.0%	11.2µM*	?	7.38µM*
CN(C(=O)c1cc(-n2cnnc2)ccc1Cl)c1ccccc1	-4.5%	4.2%	70.7%	43.2%
Cc1cc(C)c2c(C)c(C(=O)NCc3ccncc3)oc2c1	-5.1%	2µM*	33.3%	?
CCN(CC(O)Cn1c2ccccc2c2ccccc21)S(=O)(=O)c1ccc(C)cc1 (stereo not given)	1.2%	3.16µM*	.	.
C/C(=N\NC(=O)c1cc2c(s1)CCC(C)C2)c1ccncc1 (stereo not given)	4.5%	25.1µM*	9.28µM*	-23.6%
SMILES	AMA1-RON2 inh	HCV inh	Pf growth 96h	Pf growth 48h
O=C(NCc1ccccc1)c1cc(C2CCCCN2S(=O)(=O)c2ccccc2)on1 (stereo not given)	-1.2%	.	.	.
O=[N+]([O-])c1ccc(S(=O)(=O)Nc2ccccn2)cc1	0.7%	15.1%	?	4.1%
CCOC(=O)COc1ccc(S(=O)(=O)NCc2ccncc2)cc1	11.7%	14.0%	-2.2%[5.75 µM]	8.7%
Cc1ccc(OCC(=O)N/N=C2\CC(=O)CC(C)(C)C2)c(Br)c1	94.1%	6.1%	9.28µM*	-1.0%
COc1ccc(/C(C)=N/NC(=O)c2cccc(S(=O)(=O)N3CCCC3)c2)c(O)c1	-10.8%	3.16µM*	?	?
Cn1c(=O)c2c(nc(CN3CCC(C(N)=O)CC3)n2Cc2ccccc2Cl)n(C)c1=O	-7.8%	0.2%	?	4.3%
CCCCNC(=O)c1cc2nc(-c3ccc(OC)cc3)cc(C(F)(F)F)n2n1	15.9%	.	.	.
O=C(Nc1ccc(F)cc1F)c1cccn(Cc2ccccc2)c1=O	-9.1%	-26.1%	81.1%	14.7µM*
CCn1c(SCC(=O)Nc2cccc(C)c2)nc2nc3c(cc2c1=O)COC(C)(C)C3	-8.3%	?	?	?
Cc1cc(C)n(-c2nc(SCCN(C)C)c3c4c(sc3n2)CCCC4)n1	19.7%	?	11.7µM*	?
CCOC(=O)Cn1c(=O)c2c(nc(Br)n2Cc2ccccc2)n(C)c1=O	.	.	.	-15.3%
CCc1ccc(NC(=O)Cn2c3[n+](c4c(F)c(F)ccc42)CCCCC3)cc1	4.4%	?	?	3.7µM*
CCOC(=O)c1c(NC(=O)C2CCCN(S(=O)(=O)c3ccccc3)C2)sc2c1CCCC2 (stereo not given)	0.0%	5.62µM*	?	?
O=S(=O)(Nc1c(S(=O)(=O)c2ccccc2)c2nc3ccccc3nc2n1C1CCCCC1)c1ccccc1	-7.5%	8.3%	9.28µM*	3.7µM*
COc1ccc(CC2SC(N)=NC2=O)cc1 (stereo not given)	13.7%	14.6%	?	21.2%
Cc1ccc(NC(=O)COC(=O)c2ccccc2F)cc1S(=O)(=O)N1CCCCC1	16.1%	-0.8%	71.0%	-0.7%
CC(=O)c1ccc(NC(=O)Cc2ccsc2)cc1	2.3%	-2.6%	206.5%	73.3%
Cc1cccc(Nc2nnc(SCc3cn4ccsc4n3)s2)c1	-11.6%	?	5.86µM*	9.28µM*
Cc1ccccc1CN1CCNC(=O)C1CC(=O)NC1CCCCCCC1 (stereo not given)	31.5%	4.1%	2.62µM*	?
O=C(NC(=S)N1CCCCC1CO)c1cc(Br)ccc1Cl (stereo not given)	63.5%	5.4%	79.8%	46.8%
CCc1nc2cc([N+](=O)[O-])c([N+](=O)[O-])cc2[nH]1	12.3%	0.6%	-0.3%	-3.1%
COc1ccc(-c2cc(C(=O)N3CCCCCC3)c3ccccc3n2)cc1	1.1%	?	3.29µM*	9.28µM*
CCOC(=O)N1CCN(C(=S)NC(=O)c2ccnn2C)CC1	18.2%	15.4%	?	23.3%
Cc1ccc(C23OC(=O)C(C)(C)C2OC(=O)C3(C)C)cc1 (stereo not given)	-3.0%	3.0%	13.1µM*	9.28µM*
Cc1ccc(C)c(OCc2cc(C(=O)NC(c3ccccn3)C(F)(F)F)no2)c1 (stereo not given)	45.3%	?	.	.
SMILES	AMA1-RON2 inh	HCV inh	Pf growth 96h	Pf growth 48h
COc1ccc(NC(C)C(=O)N/N=C/c2ccccc2OCc2ccc(Br)cc2)cc1 (stereo not given)	-28.5%	?	67.2%	9.28µM*
COc1cccc(-c2nc(NCc3ccco3)c3ccccc3n2)c1O	9.1%	?	?	?
Cc1ccc(S(=O)(=O)Nc2ccc3nc(C)sc3c2)c(C)c1	-7.7%	?	?	-25.3%
CCCCCCCCCCCCCCCC(=O)OC(C)C	.	.	-11.9%	-3.5%
COc1ccc(CNC(=O)C(=O)NCc2ccncc2)cc1	-25.9%	?	19.7%	7.5%
CN(Cc1ccccc1)S(=O)(=O)c1ccc(NC(=S)NC(=O)C2CCCCC2)cc1	27.3%	10µM*	47.0%	?
